JMJD2A Tudor = qHTS Assay for Inhibitors of JMJD2A-Tudor Domain | AlphaScreen JMJD2A-Tudor / H3K4me3 peptide binding | Potency, µM (highest dose often 114 µM), without a hit: at the highest dose activity change, negative = inhibition, hits mostly inhibitors | 390,000 compounds, 4.4% hits; note: % is set by controls: 0 for no effect and ±100 for the full control effect; nearly all actives have a fitted effect of over 50% in size
HP1b chromo inh = HTS for Inhibitors of HP1-beta Chromodomain Interactions with Methylated Histone Tails; Chromobox protein homolog 1 (Homo sapiens), P83916; AlphaScreen HP1-beta / biotin-H3K9me3 peptide binding; Potency, µM (titrated, usually from 114 µM), inactives show at the highest dose activity change, negative = inhibition, usual class: inhibitors; 390,000 compounds, 0.56% hits; AID 540317, 2011; note: nearly all actives have a fitted effect of over 70% in size
Target sequence (P83916 whole entry, looked up): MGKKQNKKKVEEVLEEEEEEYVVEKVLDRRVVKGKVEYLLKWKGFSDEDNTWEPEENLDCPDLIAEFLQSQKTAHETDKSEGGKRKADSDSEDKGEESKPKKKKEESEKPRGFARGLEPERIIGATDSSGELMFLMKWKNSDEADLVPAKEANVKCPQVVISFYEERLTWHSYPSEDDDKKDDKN
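HP1-beta protein (50 nM final) preincubated 30 min at room temperature with biotinylated H3(1-18)K9me3 peptide (50 nM) in PBS pH 7.4, 0.01% Tween-20, then compound added for 30 min. AlphaScreen streptavidin donor/nickel chelate acceptor beads (10 ug/mL final), 30 min dark, luminescence read.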
G9a block = qHTS Assay for Inhibitors of Histone Lysine Methyltransferase G9a; G9a H3K9 monomethylation, AlphaScreen, 2 h; Histone-lysine N-methyltransferase EHMT2 (Homo sapiens), Q96KQ7; AID 504332, 2011; Potency, µM (titrated, usually from 102 µM), for the others: at the top dose activity, negative = inhibition, usual class: inhibitors; 350,000 compounds, 8.8% hits; note: % is set by controls: 0 for no effect and ±100 for the full control effect; nearly all actives have a fitted effect of over 75% in size
Target sequence (Q96KQ7 913-1193 limits assumed): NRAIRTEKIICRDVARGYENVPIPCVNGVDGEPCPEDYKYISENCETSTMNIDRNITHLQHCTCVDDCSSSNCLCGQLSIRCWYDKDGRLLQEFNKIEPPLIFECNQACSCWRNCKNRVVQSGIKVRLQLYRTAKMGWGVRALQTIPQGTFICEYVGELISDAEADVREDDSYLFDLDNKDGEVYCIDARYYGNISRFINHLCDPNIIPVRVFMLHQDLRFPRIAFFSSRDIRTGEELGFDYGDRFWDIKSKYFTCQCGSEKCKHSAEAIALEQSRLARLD
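Chemiluminescent proximity detection of H3K9 monomethylation, read after 10 min bead incubation in the dark. Reaction: 20 nM G9a, 500 nM biotin-H3K9 peptide, 20 uM SAM cofactor, 2 h, room temperature, following 15 min enzyme-compound preincubation.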
Sfp inh = qHTS Assay for Inhibitors of Bacillus subtilis Sfp phosphopantetheinyl transferase (PPTase). 4'-phosphopantetheinyl transferase ffp (Bacillus subtilis), Q9F4F7. Potency, µM, inactives show largest response in the series, negative = inhibition, hits mostly inhibitors. Biochemical Sfp PPTase activity, qHTS. AID 1490, 2009. 310,000 compounds, 3.5% hits;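 note: the enzyme is Sfp with the accession as filed and its product quenches rhodamine fluorescence; 0% = enzyme reaction without inhibitor and -100% = no enzyme wells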
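Compounds were incubated with enzyme (final 15 nM) for 15 min at room temperature before substrate addition started the reaction. Fluorescence at 525 nm excitation, 598 nm emission was recorded immediately and after 30 minutes.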
PLK1 PBD inh = qHTS for Inhibitors of PLK1-PDB (polo-like kinase 1 - polo-box domain): Primary Screen. Potency, µM, for inactives: max response, negative = inhibition, hits mostly inhibitors. Plk1 PBD binding of FITC phosphopeptide, fluorescence polarization. 360,000 compounds, 2.8% hits. Serine/threonine-protein kinase PLK1 (Homo sapiens), P53350; note: series mostly up to about 57 µM; % is set by controls: 0 for no effect and ±100 for the full control effect; nearly all actives have a fitted effect of over 65% in size
BAZ2B inh = qHTS Assay for Inhibitors of BAZ2B. Bromodomain adjacent to zinc finger domain protein 2B (Homo sapiens), Q9UIF8. AlphaScreen BAZ2B-H3K14Ac peptide displacement. Potency, µM (titrated, usually from 114 µM), for the others: at the top dose activity change, negative = inhibition, hits mostly inhibitors. 360,000 compounds, 4.4% hits; note: % is set by controls: 0 for no effect and ±100 for the full control effect; nearly all actives have a fitted effect of over 60% in size
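AlphaScreen luminescence quantifies BAZ2B engagement of H3K14Ac peptide; the protein and biotinylated peptide are both at 50 nM final, buffer PBS pH 7.4 with 0.01% Tween-20, all steps at room temperature.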
The depositor's hits bear a star; ? = inconclusive; . = no result shown; ! = repeats disagree; [ ] = remark or other dose. Compounds with a hit are over-represented: about 12% of the library has one in this group of screens. Calls come from the whole dose curve; as a rule, active = well fitted curve in the direction sought with a large enough effect; inconclusive = small, poorly fitted or top-dose-only effect, or another doubt; inactive = no such curve, though single readings can be large; an effect the other way counts as inactive or inconclusive. Potency is the fitted concentration of half-maximal effect.

SMILES	JMJD2A Tudor	HP1b chromo inh	G9a block	Sfp inh	PLK1 PBD inh	BAZ2B inh
CCc1ccc(/C=C/C(=O)C2C(=O)c3ccccc3C2=O)cc1	-21%	22%	?	79µM*	27µM*	-4%
O=C(O)c1ccc(-c2nc(-c3ccc(Cl)c(Cl)c3)cs2)cc1	-11%	40%	-34%	-16%	27µM*	-12%
Cc1ccc(-n2ncc(C(=O)NC3CCCCC3)c2C2CCN(C(=O)OC(C)(C)C)CC2)cc1	-21%	44%	-3%[59 µM]	.	.	15%[57.1 µM]
Oc1c(/C=C/C=C/C=Nc2ccccc2)sc(=S)n1Cc1ccccc1	?	?	2.2µM*	?	?	?
COc1cc(C(=O)Nc2nc(C)cc(C)n2)cc(OC)c1OC	-9%	1%	3%	18%	0%	-2%
CCC(=O)N1CCc2cc(Br)cc(S(=O)(=O)N3CCN(c4ccccc4OC)CC3)c21	4%	40%	11%[59 µM]	.	.	1%
CN(C)c1ccc(CNc2ccc3c(c2)ncn3C(C)(C)C)cc1	14µM*	35µM*	22µM*	-29%	-14%	16µM*
COC(=O)N1[C@H](C)C=C[C@]1(Cc1ccccc1)C(=O)NCc1ccc(C)o1	.	.	.	45µM*	.	.
COCc1cc(=O)[nH]c(SCCS(=O)(=O)c2ccc(Cl)cc2Cl)n1	-12%	69%	?	79µM*	-27%	-13%
CCCS(=O)(=O)N1CCN(CC2CC3C=CC2C3)CC1 (stereo unspecified)	-28%[11.4 µM]	?	5.6µM*	-26%	-16%	50µM*
CCOC(=O)c1c(-c2ccc(F)cc2)csc1NC(=O)c1c(-c2ccccc2)noc1C	1%	43%	6%	4%	7%	10%
O=C(NCc1cccc(F)c1)c1ccc2nc(CCc3ccccc3)oc2c1	-13%	29%[57 µM]	12%[59 µM]	.	.	-3%
O=C(Nc1ccc(N2CCOCC2)cc1)C1=NN(c2ccccc2)C(=O)CC1	-19%	8%	45µM*	.	-3%	-34%
COc1cc2ccccc2cc1C(=O)NC(=S)Nc1nnn(C)n1	-25%	29%	30%[59 µM]	21%	-10%	-3%
O=S(=O)(Nc1nc2c(s1)CCCC2)c1ccc(Br)cc1	-15%	11%	?	9%	-25%	-3%
Cc1nn(S(=O)(=O)c2ccc(Cl)cc2)c(C)c1S(=O)(=O)N1CCOCC1	?	7%	?	11%	-18%	-8%
NNC(=O)CNC(=O)c1cccc(Br)c1	-18%	9%	7%[59 µM]	3%	-6%	-4%
NC(=O)c1ccsc1NC(=O)c1ccc(S(=O)(=O)N2CCCc3ccccc32)cc1	-34%	13%	50µM*	6%	-4%	?
CCn1ccnc1CN(C)C(=O)c1cc(COc2ccc(OC)c3ccccc23)on1	50µM*	?	93%	-12%	4%	1%
N#Cc1ccsc1NC(=O)CCS(=O)(=O)c1ccccc1	-9%	50%	45µM*	-7%	?	-4%
COc1ccc(C2Nc3cc(OC)ccc3-n3cccc32)cc1 (stereo unspecified)	88%	222%	-46%	-27%	0%	89%
Cn1cccc1C(=O)OCC(=O)c1cc2ccccc2o1	?	-8%	45µM*	-9%	3%	-22%
CC1CCCC(N2CCN(S(=O)(=O)c3ccccc3)CC2)C1 (stereo unspecified)	4µM*	?	18µM*	?	5%	?
CNc1c(NC(=O)c2cc(OC)cc(OC)c2)c(=O)oc2ccccc12	-2%	33%	15%[59 µM]	.	.	2%
CCOC(=O)c1[nH]c2ccccc2c1NC(=O)c1ccccc1OCC	-33%	27%	-33%[59 µM]	.	.	-11%
SMILES	JMJD2A Tudor	HP1b chromo inh	G9a block	Sfp inh	PLK1 PBD inh	BAZ2B inh
CC(=O)Nc1ccc(S(=O)(=O)Nc2nnc(Cc3ccc(Cl)cc3)s2)cc1	1%	0%	22µM*	?	27µM*	-24%
Cc1ccc(Sc2ccc(N3CCCC(C(=O)Nc4ccc(F)c(Cl)c4)C3)nn2)cc1 (stereo unspecified)	8%	43%	-4%[59 µM]	.	.	3%
Cc1c(C)n(CC(O)CNc2ccccc2)c2ccccc12 (stereo unspecified)	25µM*	?	13µM*	-27%	7%	25µM*
Cc1cc([N+](=O)[O-])c(NCCCCCCO)c([N+](=O)[O-])c1	?	-14%	.	.	-2%	.
O=C(CCl)Nc1ncc(S(=O)(=O)c2ccc([N+](=O)[O-])cc2)s1	-10%	14%	.	.	-7%	.
O=[N+]([O-])c1cccc(C=NNc2ccc3ccccc3n2)c1O	22µM*	19%	.	.	-2%	.
COc1ccccc1N1CCN(C2CCN(C(=O)COc3cccc(C)c3)CC2)CC1	5.6µM*	?	8.9µM*	-25%	-8%	79µM*
CCOc1nc(Nc2ccccc2F)nc(OCC)n1	-3%	30%	8%	4%	-15%	1%
CCSc1nc2n(n1)C(c1ccc(CC)cc1)C(C(=O)Nc1ccccc1OC)=C(C)N2 (stereo unspecified)	-16%	15%	10%[59 µM]	.	.	-3%
O=C1N/C(=C/c2cccn2-c2ccc(F)cc2)C(=O)N1Cc1ccccc1	-22%	10%	-30%[59 µM]	-8%	-3%	-9%
CCC(C(=O)NCc1ccc(F)cc1)n1nc(C)n2c(cc3occc32)c1=O (stereo unspecified)	-9%	44%	-12%	10%	-5%	-10%
NS(=O)(=O)c1cccc(NC(=O)COC(=O)c2cc(-c3ccc(Cl)cc3)nc3ccccc23)c1	-19%	11%	35µM*	30%	0%	-19%
O=C(CNCc1ccc(Cl)cc1)Nc1ccc(C(=O)N2CCCCCC2)cc1	3.5µM*	?	7.9µM*	-21%	0%	50µM*
Cc1ccc(OCc2cc(=O)n3ccsc3n2)c(NC(=O)c2ccco2)c1	-17%	15%[57 µM]	23%[59 µM]	.	.	3%
CNc1ncnc2ccc(-c3ccccc3C)cc12	.	.	0%[0.501 µM]	-10%	.	.
CSc1nc(N)c2ncn([C@@H]3O[C@H](COP(=O)(O)OP(=O)(O)OP(=O)(O)O)[C@H](O)[C@H]3O)c2n1	.	.	49%[12.7 µM]	.	.	.
Cc1ccc2nc(-c3ccc(NC(=O)c4ccco4)cc3)[nH]c2c1	-34%	-20%	28µM*	-4%	-2%	-16%
CCOC(=O)Nc1c(Cl)n(C)c(=O)n(C)c1=O	-15%	31%	10%	20%	-12%	2%

Screens (PubChem BioAssay)
